# ChEMBL document CHEMBL3988442, “University of Dundee, Small-Polar-MMV Screening Library” (2021)
# Among all 69,000 compounds or so, about 950 (1.4%) showed an effect of 50% or more. The sample holds strong results, similar compounds and a random draw of the others, so the mix is not that of the screen.
# System: Mycobacterium tuberculosis
# Experiment: Cornell M. t heat shock assay; further: in the data most compounds retested in dose-response had high values
# Format: functional, organism-based
# Parameters: dose or concentration left out as unconfirmed
row,SMILES,Percent Effect [%]
1,Cc1cnccc1NC(=O)CCc1ccsc1,-21.59
2,O=C(O)CC(O)(CC(=O)O)C(=O)O.c1cncc(-c2nccc(CN3CCC(N4CCCCC4)CC3)n2)c1,-13.06
3,CCOCC1CN(CC2CC2)Cc2nn(CC3CC3)cc21.O=C(O)C(F)(F)F (stereo unspecified),0.05869
4,CCN1CCC(CC(=O)NCC(O)c2ccc3ccccc3c2)CC1 (stereo unspecified),13.11
5,CC(C)NC(=O)N1CC(=O)c2sc(NC3CCCCC3)nc2C1,1.144
6,CS(=O)(=O)NCc1cnc2n1CCN(Cc1ccccn1)CC2.O=C(O)C(F)(F)F,-38.1
7,CS(=O)(=O)N1CCN(c2ccnc(N3CCCCC3)n2)CC1,54.19
8,COCCC(=O)N1CC[C@@H](N2CCOCC2)[C@@H]1Cc1ccccc1.O=C(O)C(F)(F)F,-10.34
9,O=C(O)C(F)(F)F.O=C(c1cscn1)N1CCc2ncnc(-c3cccnc3)c2CC1,-9.91
10,COc1ccccc1CCN(C)Cc1nc(N)nc(N(C)C)n1,10.83
11,Cc1noc([C@@H]2CC[C@@H]3[C@@H](CCN3S(=O)(=O)c3cccnc3)O2)n1.O=C(O)C(F)(F)F,58.53
12,CC(C)(C)c1cn2c(n1)C(CNCc1cnn3ccccc13)CCC2 (stereo unspecified),15.66
13,Cc1cccc(-c2ccc(C(=O)N3CCN(C(C)C)CC3)c(=O)[nH]2)c1,7.848
14,O=C(O)c1cccc(CN2CCCC(c3ccn[nH]3)C2)c1 (stereo unspecified),-8.776
15,CN1CCN(c2nc(-c3cnn(C)c3)cs2)CC1,-2.615
16,COc1ccc(CNC(Cc2cccs2)c2nc(C)c(C)s2)cc1OC.Cl (stereo unspecified),-4.28
17,Cc1cnc(NS(=O)(=O)c2cccc(C#N)c2)s1,-32.7
18,Cc1cccnc1CN(C)C(C(=O)O)c1ccc(C(C)(C)C#N)cc1 (stereo unspecified),35.15
19,CCC(CN1CCCCC1)NC(=O)C1(c2ccc(F)cc2)CC1.O=C(O)CC(O)(CC(=O)O)C(=O)O (stereo unspecified),-8.056

row,SMILES,Percent Effect [%]
1,CC[C@@H]1N(Cc2nccs2)CCC[C@]12CCC(=O)N2C.O=C(O)C(F)(F)F,-9.457
2,O=C(O)C(F)(F)F.O=C(O)C(F)(F)F.O=C1COC2(CCN(Cc3ccncc3)CC2)CN1c1ccccc1,-2.605
3,Cc1nc(CN2C(=O)COC3(CCN(Cc4ccsc4)CC3)C2C)cs1.O=C(O)C(F)(F)F (stereo unspecified),-25.28
4,CC1=N[C@@]2(CC[C@@H]3CN(Cc4cccc(Cl)c4)C[C@@H]32)C(=O)N1CC1CC1.O=C(O)C(F)(F)F,3.209
5,Cc1cnn(CC2CN(c3ncnc4ccsc34)CCO2)c1 (stereo unspecified),28.88
6,O=C(O)C(F)(F)F.O=C(O)C(F)(F)F.O=C(c1ccncc1)N1CC[C@@H]2CN(C3CCOCC3)CCO[C@@H]2C1,7.278
7,CCn1ccnc1CN1CCCC1c1noc(C2CC2)n1 (stereo unspecified),-4.423
8,CC(=O)N1CCC2(CC1)CNc1c(F)cccc12.Cl,12.35
9,COCC(=O)N1CC[C@@H]2O[C@@H](C)C[C@H]2C1,-1.773
10,C[C@@H]1CN(Cc2cc(C3CCCCC3)no2)CC[C@@]1(O)C1CC1,-30.44
11,O=C(O)C(F)(F)F.O=S(=O)(c1cccs1)N1CC[C@H](O)[C@@H]1Cc1ccncc1,-2.198
12,Cc1ccccc1CS(=O)(=O)c1nnc(C(C)NC(=O)OC(C)(C)C)o1 (stereo unspecified),89.48
13,c1ccc(Cn2ccnc2CNC2CCCOc3ccccc32)cc1 (stereo unspecified),104.4
14,CC(C1CCN(Cc2ccccc2OC(F)F)CC1)N1CCOCC1 (stereo unspecified),90.2
15,CCC(CC)C(=O)N1CCOC2(COCCN(CC(=O)NC)C2)C1.O=C(O)C(F)(F)F (stereo unspecified),-7.076
16,Cc1nc(COC[C@@H]2CC[C@H]3[C@H](CCN3c3ccccn3)O2)cs1.O=C(O)C(F)(F)F,-8.365
17,CC(C)Cc1cc(C(=O)NCC(O)CN2CCCCCC2)on1 (stereo unspecified),-12.74
18,Cc1nc(CN2CCc3ncnc(-c4ccc(F)cc4)c3CC2)cs1.O=C(O)C(F)(F)F,-9.802
19,O=C(Nc1ccccc1)N1C[C@H]2C[C@H](C(=O)N3CCCC3)[C@@H](C1)O2,-25.79

row,SMILES,Percent Effect [%]
1,CN[C@@H]1CCC[C@@H](Oc2ccccc2Oc2ccc(C)cc2)[C@@H]1O,50.23
2,Cc1cnc(CN(C)C2CCN(CC(=O)Nc3nncs3)C2)o1.O=C(O)C(F)(F)F (stereo unspecified),-4.89
3,COc1ccc(CNCC(C)Oc2ccccn2)cc1.Cl (stereo unspecified),-11.53
4,O=C(Nc1ccccn1)c1nc(N2CCCC2)ncc1Cl,-2.485
5,Cc1cccc2nc(CN3CCCC3Cn3cccn3)cn12 (stereo unspecified),71.56
6,c1sc(C2CCCC2)nc1CN1CCn2c(nnc2C2CC2)C1,55.31
7,CCCc1nc(N2CCCN3CCC[C@H]3C2)c2cnn(C)c2n1,-9.904
8,Cc1ccc(CN2C[C@@H]3COC[C@H](NS(C)(=O)=O)[C@@H]3C2)s1.O=C(O)C(F)(F)F,-17.68
9,CN1CCN(S(=O)(=O)c2ncn(C)c2Cl)CC1,-34.66
10,COc1cccc2[nH]c(C(=O)N3CCNCC3C(N)=O)cc12.Cl (stereo unspecified),-10.67
11,Cc1csc(N(C)C(=O)C(c2c(F)cccc2Cl)N(C)C)n1 (stereo unspecified),16.08
12,Cc1cccc(CN2C[C@H](OCc3csc(C)n3)[C@H]3COC[C@H]32)n1.O=C(O)C(F)(F)F.O=C(O)C(F)(F)F,-14.33
13,Cc1cnc(CN(C)C2CCN(CC(=O)Nc3nccs3)C2)o1 (stereo unspecified),66.08
14,COC(=O)Cn1c(=O)nc2n1C(=O)N(c1ccc(C)cc1)C2,3.714
15,Cc1cccnc1CN(C)C(C(=O)O)c1ccc(-n2cccn2)cc1 (stereo unspecified),85.61
16,Cc1ccc(C(=O)N2C[C@@H]3OCCN(CCN4CCCC4)[C@@H]3C2)cn1.O=C(O)C(F)(F)F,8.47
17,Cc1nc(CN(C)C2CCN(Cc3cccc4cccnc34)C2)no1 (stereo unspecified),19.87
18,Cc1nc2sccn2c1CN(CCCN(C)C)Cc1ccccn1.O=C(O)CC(O)(CC(=O)O)C(=O)O,-0.915
